# In all, about 360,000 compounds went through this assay and about 1,600 (0.44%) were called active. For the sample, actives were picked, then their nearest neighbours and some compounds at random. A number with no mark means an inactive call.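 The calls were made as follows: active = inhibition above the screen-wide average plus 3 SD (cut at about 13% in these data); inactive = the rest.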
# Target: Galanin receptor type 3 (Homo sapiens) (UniProt O60755)
# Assay: GalR3 antagonists in HEK293 cells, primary screen, cell-based, fluorescence readout (AID 651719);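 also: forskolin and galanin both at EC90 stimulate the cells; cAMP rise reported by CNG channel membrane potential dye signal; 0% = forskolin plus galanin with DMSO and 100% = forskolin alone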
# Details: HEK293 GalR3-CNG cAMP membrane potential fluorescence; at 3 µM; stronger effect = higher value; galR3 body fused to GalR1 C-terminus
# Chain of Galanin receptor type 3 (Homo sapiens) (O60755 1-299 limits assumed): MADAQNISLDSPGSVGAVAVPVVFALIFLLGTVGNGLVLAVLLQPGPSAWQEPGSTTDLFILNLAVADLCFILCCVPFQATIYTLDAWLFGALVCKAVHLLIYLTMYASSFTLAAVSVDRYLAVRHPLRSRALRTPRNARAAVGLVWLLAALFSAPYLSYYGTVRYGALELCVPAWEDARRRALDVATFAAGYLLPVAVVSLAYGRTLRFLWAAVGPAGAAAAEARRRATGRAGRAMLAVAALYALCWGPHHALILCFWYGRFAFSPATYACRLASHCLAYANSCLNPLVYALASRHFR
row,SMILES,inhibition
1,COc1ccc(NS(=O)(=O)c2ccc(NC(=O)c3ccc(N(C)S(C)(=O)=O)cc3)cc2)cc1,82.7% (active)
2,CCCN1Cc2cccc(C(=O)Nc3ccc(S(=O)(=O)N4CCCCCC4)cc3)c2C1=O,-8.35%
3,Cc1cc(C)c(C#N)c(SCc2ccc3c(c2)OCO3)n1,-0.74%
4,COc1cc2c(cc1OC)C(c1cccc([N+](=O)[O-])c1)=NCC2,13.9% (active)
5,Cc1ccccc1C(=O)N[C@H](C(=O)N1CCC[C@H]1C(=O)NCc1ccccc1)C(C)C,-4.85%
6,COCCN1Cc2cccc(C(=O)Nc3ccccc3OC)c2C1=O,41.5% (active)
7,Cc1nc2ccccc2cc1OCc1ccc(F)cc1,80% (active)
8,COC(=O)c1cc2c(c3c4ccccc4n(S(=O)(=O)c4cccc(C)c4)c13)C(=O)N(Cc1ccccc1)C2,-7.5%
9,CN(Cc1cnccn1)C(=O)c1cc(COc2cccc(C(F)(F)F)c2)on1,-2.96%
10,C[C@H](O)[C@@H]1C(=O)N2CCc3c([nH]c4c(-c5ccc6c(c5)OCO6)cccc34)[C@@H]2C[C@@H]1N(C)C(=O)c1ccco1,-7.36%
11,C=CCN1C(=O)N(Cc2ccccc2)c2ccccc2S1(=O)=O,-6.64%
12,Cc1ccc2nc(CN(C)C(=O)[C@@H](Cc3ccccc3)NC(=O)[C@H]3O[C@@H](n4ccc(=O)[nH]c4=O)[C@H](O)[C@@H]3O)[nH]c2c1,-7.44%
13,CN(Cc1cccnc1)C(=O)c1cc(COc2ccc3ncccc3c2)on1,91.7% (active)
14,COC(=O)C1=C(C)N(Cc2ccccc2C(F)(F)F)C(=NCc2ccc(OC)cc2)NC1c1cccc(C(F)(F)F)c1 (configuration not stated),-3.7%
15,COC(=O)[C@]12C[C@H](CC(=O)NCc3ccc(C)o3)C(=O)N(CCC3=CCCCC3)C1=C[C@H](C(C)(C)C)O[C@@H]2C,-7.34%
16,Cc1cc(OC(=O)NCCc2ccc(F)cc2)ccc1F,-6.58%
17,O=C(NCc1ccccc1)[C@H]1CCCN1C(=O)[C@H]1CCCN1C(=O)c1cc(F)cc(F)c1,-0.96%
18,Cc1cc(C(=O)OCC(=O)N2c3ccccc3NC(=O)C2(C)C)c(C)n1-c1ccccc1,-4.87%
19,CN(C)C(=O)N1CCN(C(=O)[C@@H](Cc2ccccc2)NC(=O)[C@H]2O[C@@H](n3ccc(N)nc3=O)[C@H](O)[C@@H]2O)CC1,-7.47%
20,Nc1[nH]c(C(=O)c2ccccc2)c(-c2ccc(Cl)cc2Cl)c1C(=O)c1ccccc1,-7.95%
21,COc1ccc(CC(=O)Nc2ccccc2NC(=O)c2ccco2)cc1OC,-2.83%

row,SMILES,inhibition
1,Clc1c(OCCCn2ccnc2)ccc2ccccc12,-12.1%
2,CCCCCCCCN1C(=O)[C@@H](CC(=O)NCc2ccc(C)o2)C[C@@]2(C(=O)OC)C1=C[C@H](C(C)(C)C)O[C@@H]2C,-4.99%
3,CC1CN(c2nc(Nc3ccccc3)nc(N)c2[N+](=O)[O-])CC(C)O1 (configuration not stated),-0.56%
4,COc1ccc(-c2[nH]nc3c2C(c2ccncc2)C(C#N)=C(N)O3)cc1 (configuration not stated),16.3% (active)
5,Nc1ncnc2c1ncn2[C@@H]1O[C@H](C(=O)NCC(F)(F)F)[C@@H](O)[C@H]1O,-9.69%
6,COc1cc2c(cc1OC)C(/C=C/c1ccco1)=NCC2,-5.84%
7,O=C(NCCSCc1ccccc1)c1ccc(Cl)c(S(=O)(=O)N2CCOCC2)c1,-7.04%
8,O=C(O)Cn1c(Cc2ccccc2)nc2ccccc21,-10.6%
9,Cc1cc(C)c(C#N)c(SCc2[nH]nc3c2C(c2ccccc2)C(C#N)=C(N)O3)n1 (configuration not stated),34.7% (active)
10,Nc1ncnc2c1ncn2[C@@H]1O[C@H](C(=O)N2CCSC2)[C@@H](O)[C@H]1O,-5.85%
11,CCOC(=O)c1c(NC(=O)CSc2nnc(Cc3csc(N)n3)n2C)sc(C)c1C,-6.84%
12,CN1C(=O)C2CC(O)C(SC3CC4C(=O)N(C)C(=O)C4CC3O)CC2C1=O (configuration not stated),-2.8%
13,CCOC(=O)c1c(NC(=O)CSc2nccc(=O)[nH]2)sc(C)c1C,14.3% (active)
14,COCc1c(C(=O)N/N=C\c2cccnc2)nnn1-c1nonc1N,-5.53%
15,CCOc1ccc(C(C)=O)cc1COC(=O)CNC(=O)c1cccs1,-0.09%
16,O=C(NCc1ccccc1)[C@H]1CCCN1C(=O)[C@@H]1CCCN1C(=O)c1ccc(Cl)cc1Cl,-7.72%
17,Cc1[nH]nc2c1C(c1ccc(Br)cc1)NC2=O (configuration not stated),-4.49%
18,CC(C)CNc1cccc2c1S(=O)(=O)N[C@H](C)CO2,-4.46%
19,COC(=O)c1c(-c2ccc(OC)cc2)c2c(c3c4ccccc4n(S(=O)(=O)c4ccc(C)cc4)c13)C(=O)N(C)C2,-6.49%
20,O=C(Cc1ncc(C(F)(F)F)cc1Cl)Nc1cccc(Br)c1,2.24%
21,Cn1cnc([N+](=O)[O-])c1Sc1ccccc1,-2.26%

row,SMILES,inhibition
1,CCOC(=O)N1CCN(Cc2nc3cc(NC(C)=O)ccc3n2C)CC1,-9.27%
2,CCc1c(C)nc(SCC(=O)NC2CCCC2)[nH]c1=O,-6.61%
3,CCN1/C(=C\c2ccc3ccccc3[n+]2CC)Sc2cc(C)ccc21,45.8% (active)
4,COC(=O)[C@]12C[C@H](CC(=O)NCCCCc3ccccc3)C(=O)N(Cc3ccc4c(c3)OCO4)C1=C[C@H](C(C)(C)C)O[C@@H]2C,-7.85%
5,CCCn1nc(C(=O)Nc2ccc3nc(C)sc3c2)c2ccccc2c1=O,-5.64%
6,Cn1cnc([N+](=O)[O-])c1Sc1n[nH]c(N)n1,-10.2%
7,O=C(N[C@H](Cc1ccccc1)C(=O)N1CCCN(Cc2cccs2)CC1)[C@H]1O[C@@H](n2ccc(=O)[nH]c2=O)[C@H](O)[C@@H]1O,-5.35%
8,CC[C@H](NC(=O)[C@H](Cc1ccccc1)NC(=O)[C@H]1O[C@@H](n2cnc3c(=O)[nH]c(N)nc32)[C@H](O)[C@@H]1O)c1ccccc1,-6.3%
9,CCCCCCCCN1C(=O)[C@@H](CC(=O)NCCCC)C[C@@]2(C(=O)OC)C1=C[C@H](C(C)(C)C)O[C@@H]2C,-5.71%
10,Cc1c(C=O)c2ccccc2n1CC(=O)O,12.7% (active)
11,O=c1[nH]c(-c2ccccc2)cn1C1CCN(Cc2ccc(-c3nc4ccc(F)cc4nc3-c3ccccc3)cc2)CC1,-7.59%
12,CCOc1ccc(Br)cc1S(=O)(=O)N1CCC(C(=O)O)CC1,-0.52%
13,OC[C@@H]1CN(Cc2cccs2)C[C@H](n2cnc3c(NC4CCCC4)ncnc32)O1,-8.57%
14,CN[C@H]1C[C@H]2c3[nH]c4c(-c5ccccc5)cccc4c3CCN2C(=O)[C@H]1[C@H](C)O,-8.33%
15,OC(c1ccccc1)(c1ccccc1)C1CCN(CCCOc2ccc(-c3ccsc3)cc2)CC1,-4.38%
16,O=C(NC(Nc1nc2ccc([N+](=O)[O-])cc2s1)(C(F)(F)F)C(F)(F)F)c1ccccc1,20% (active)
17,O=C(NCc1ccncc1)C(=O)NCc1ccco1,-2.62%
18,CCOC(=O)c1cc2n(c1C)-c1ccccc1C2=O,15.1% (active)
19,COc1ccc(C(=O)NC2CC(C)(C)Cc3c2cnn3-c2ccccc2C)o1 (configuration not stated),-3.9%
20,CC1(C(=O)NS(=O)(=O)c2ccccc2)CCN1C(=O)Cc1ccc(-c2ccccc2)cc1 (configuration not stated),0.25%
21,COc1ccc(OC)c2c(N)c(C#N)c(C(F)(F)C(F)(F)F)nc12,1.89%

row,SMILES,inhibition
1,Cc1c(N=Nc2ccc(N(C)C)cc2)c(=O)n(-c2ccccc2)n1C,4.41%
2,Cc1c(C(=O)NCCCc2ccccc2)cccc1[N+](=O)[O-],-5.51%
3,CCOc1ccc(C(=O)Nc2ccc(CN3CCOCC3)cc2)cc1Cl,-8.84%
4,O=C(/C=C/c1c(F)cccc1Cl)Nc1nn[nH]n1,13.1% (active)
5,COc1ccc(C2OCC3(CO2)SC(=O)NC3=O)cc1OC (configuration not stated),-2.1%
6,CCOC(=O)CN1C(=O)C(=O)c2cc(C)ccc21,-3.3%
7,Cn1c(N)c(C(=O)COC(=O)COc2ccc(Cl)cc2)c(=O)n(C)c1=O,-5.52%
8,COc1ccc(OC)c(NC(=O)CSc2nc(N)c(-c3ccccc3)c(=O)[nH]2)c1,29.8% (active)
9,COC(=O)[C@H](CC(C)C)NS(=O)(=O)c1c(F)cccc1F,-4.91%
10,O=C(C1CCCN(S(=O)(=O)c2ccccc2)C1)N1CCN(c2ccc(F)cc2)CC1 (configuration not stated),-0.67%
11,CCCCNC(=O)c1ccccc1NC(=O)C1=C(C)OCCS1,103% (active)
12,OC[C@@H]1CN(Cc2ccc(F)cc2)C[C@H](n2cnc3c(NC4CCCC4)ncnc32)O1,-2.96%
13,CCCn1nc(C(=O)NNC(=O)CCOc2ccccc2OCC)c2ccccc2c1=O,-2.63%
14,CC(C)[C@H]1COCCS(=O)(=O)N1Cc1ccccc1-c1cccc2c1sc1ccccc12,-3.29%
15,CCOC(=O)/C=C/c1ccccc1O,-6.85%
16,COc1cc2c(cc1OC)CN(C(=O)c1cc(S(=O)(=O)N3CCCCC3)ccc1Cl)CC2,-3.04%
17,COC(=O)C1=C(C)NC(=S)NC1c1ccc(OC)cc1 (configuration not stated),-6.49%
18,C[C@@H]1ON(C)[C@H]2C[C@H]3c4cc(N5CCOCC5)ccc4CCN3C[C@@H]12,-4.65%
19,CCCCNc1cccc2c1S(=O)(=O)N[C@@H](C)CO2,0.83%

# Source: PubChem BioAssay AID651719 (The Scripps Research Institute Molecular Screening Center, 2012)
